# TexasRed fluor: Texas Red fluorescence interference in TRb-SRC2 counter-screen; Potency, µM (titrated, usually from 106 µM); TRb/SRC2 Texas Red total fluorescence interference; 280,000 compounds, 0.29% hits; active = well fitted curve in either direction with a large enough effect; inconclusive = small, poorly fitted or top-dose-only effect
#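 Human TRβ ligand-binding domain (0.6 uM) and Texas Red SRC2 peptide (20 nM) in Tris buffer with 1 uM T3 and 5% DMSO were incubated with pinned compound for 5 hr at ambient temperature. Total fluorescence was computed as S + 2P (555/632 nm).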
# TRb-SRC2 inh: inhibitors of human thyroid hormone receptor beta-SRC2 interaction. Potency, µM (doses to about 106 µM), usual class: inhibitors. TRbeta-SRC2 peptide binding, fluorescence polarization; receptor liganded with 1 µM T3. 280,000 compounds, 0.065% hits; also: nearly all actives have a fitted effect of over 50% in size
# Target sequence (P10828 whole entry, looked up): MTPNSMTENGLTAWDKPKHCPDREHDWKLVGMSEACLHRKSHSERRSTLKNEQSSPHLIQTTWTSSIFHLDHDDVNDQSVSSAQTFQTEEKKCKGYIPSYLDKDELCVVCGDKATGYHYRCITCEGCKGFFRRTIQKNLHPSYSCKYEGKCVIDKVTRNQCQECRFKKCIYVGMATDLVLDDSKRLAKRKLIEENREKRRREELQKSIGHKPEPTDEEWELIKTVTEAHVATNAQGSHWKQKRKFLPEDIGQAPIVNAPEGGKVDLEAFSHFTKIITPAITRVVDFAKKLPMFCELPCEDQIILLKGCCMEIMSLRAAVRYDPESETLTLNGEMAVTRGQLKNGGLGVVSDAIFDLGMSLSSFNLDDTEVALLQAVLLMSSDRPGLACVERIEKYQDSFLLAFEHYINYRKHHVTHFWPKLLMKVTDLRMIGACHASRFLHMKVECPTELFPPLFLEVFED
#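 Read-out is fluorescence polarization (555 nm excitation, 632 nm emission) of a Texas Red SRC2 coactivator peptide; loss of signal reflects blocked binding to human TRb ligand-binding domain in the presence of 1 uM T3.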
# Tau fluor cs: counter-screen for tau fibril formation inhibitors; tau K18 P301L Alexa594 fluorescence, heparin fibrillization; Potency, µM (top dose mostly 57.7 µM); 280,000 compounds, 0.93% hits; also: nearly all actives have a fitted effect of over 55% in size
#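 Human tau K18 P301L (15 uM unlabeled, 0.24 uM Alexa 594-labeled) in 100 mM sodium acetate pH 7 with 20 uM heparin, 6 hr at 37 C. ThT 30 uM added, 1 hr ambient; Alexa 594 FP and total fluorescence read at 555/632 nm.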
# Tau fibril ThT: tau fibrillization inhibition (ThT binding) | recombinant tau K18 P301L (four-repeat tau fragment), heparin-induced fibrillization, ThT fluorescence | P10636 | 270,000 compounds, 2.1% hits | AID 1460 | Potency, µM (doses to about 57.4 µM), hits mostly inhibitors; also: nearly all actives have a fitted effect of over 55% in size
# Target sequence (P10636 561-689 P618L limits assumed): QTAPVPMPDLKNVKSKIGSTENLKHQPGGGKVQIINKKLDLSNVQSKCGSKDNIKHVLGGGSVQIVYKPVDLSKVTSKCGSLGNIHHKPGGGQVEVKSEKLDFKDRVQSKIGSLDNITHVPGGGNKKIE
#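 Recombinant human tau K18 fragment […] carrying P301L, 15 uM unlabeled plus 0.24 uM Alexa 594-labeled, was fibrillized with 20 uM heparin in 100 mM sodium acetate pH 7 for 6 hr at 37 C; 30 uM ThT fluorescence read after 1 hr.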
# Tau fibril FP: inhibitors of human tau fibril formation. P10636. K18 P301L tau heparin fibrillization, Alexa594 FP, 6 h. Potency, µM (titrated, usually from 57.7 µM), hits mostly inhibitors. 280,000 compounds, 0.39% hits; also: nearly all actives have a fitted effect of over 55% in size
#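 Recombinant K18 P301L […], labeled with Alexa 594 at 0.24 uM over 15 uM unlabeled; heparin inducer 20 uM final; 37 C, 6 hr; FP endpoint.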
# Numbers stand for hits; – = inactive; ? = inconclusive; · = no result shown; [ ] = dose if it differs, or a comment. Shown are actives, neighbours in structure and some others; about 3% of the full set was active somewhere. Unless noted, calls follow the shape of the dose curve; as a rule, active = well fitted curve in the direction sought with a large enough effect; inconclusive = small, poorly fitted or top-dose-only effect, or another doubt; inactive = no such curve, though single readings can be large; an effect the other way counts as inactive or inconclusive.
SMILES,TexasRed fluor,TRb-SRC2 inh,Tau fluor cs,Tau fibril ThT,Tau fibril FP
COc1ccc(-c2[nH]c(-c3ccc(C)cc3)nc2SCC(=O)NCC2CCCO2)cc1 (stereo unspecified),–,–,?,?,?
CCc1ccc(S(=O)(=O)/N=C2/C=C(Sc3ncn[nH]3)C(=O)c3ccccc32)cc1,–,20µM,?,4µM,11µM
Cc1cccc(N(C)S(=O)(=O)c2nnc(NC(=O)C(C)(C)C)s2)c1,–,–,–,?,–
Cc1ccc(-n2nnnc2-c2ccccc2)cc1,–,–,–,–,–
CCOc1ccc(C(=O)Nc2ccc3nn(-c4ccc(OC)c(Cl)c4)nc3c2)cc1,?,–,–,?,?
Cn1c2c(c(=O)[nH]c1=O)C(c1ccc(O)cc1)C1=C(N2)c2ccccc2C1=O (stereo unspecified),–,–,?,22µM,–
Cc1ncoc1C(=O)Nc1ncc([N+](=O)[O-])s1,–,–,–,25µM,?
Cc1cc(C(=O)CSc2nnnn2-c2ccc(O)cc2)c(C)n1Cc1ccc2c(c1)OCO2,–,–,7.9µM[quencher],–,11µM
COc1cc(/C=N/N=C2/C(=O)Nc3ccccc32)ccc1O,–,–,?,11.2µM,–
COc1ccc(C2Nc3cccc4cccc(c34)N2)cc1,–,–,?,15.8µM,–
O=S(=O)(c1ccccc1)c1nnn2c1nc(NC1CCCCCC1)c1sccc12,–,–,–,–,–
O=C(Nc1ccc(O)c2c(=O)cc(-c3ccccc3Cl)oc12)c1ccc(Br)cc1,–,–,–,14µM,–
COC(=O)N/N=C/c1cn(Cc2ccccc2Cl)c2ccccc12,–,–,?,–,–
CCSc1ncc(/C=N/Nc2ccc(F)cc2)n1C,–,–,?,8.91µM,–
O=C(NCCc1c[nH]c2ccccc12)OCCSS(=O)(=O)O,–,–,–,14µM,?
CN1CCN(c2ccc(NC(=O)c3cccc(OCc4ccccc4)c3)cc2)CC1,–,–,14.1µM[quencher],?,?
O=C(Nc1ccc(Nc2ccncc2)cc1)c1ccc(Nc2ccnc3ccc([N+](=O)[O-])cc23)cc1[N+](=O)[O-],?,–,11µM[quencher],?,–
COc1ccc(-c2nc(-c3cccs3)c(-c3cccs3)[nH]2)cc1O,–,–,12.6µM[quencher],12.6µM,–
CCC1Cc2c(nc(N)c3c(N)nc(N4CCCCC4)c(C#N)c23)O1 (stereo unspecified),–,–,16µM[quencher],?,–
CCCCOC(=O)[C@@H](C)Oc1ccc(Oc2ccc(C(F)(F)F)cn2)cc1,–,–,·,·,·
C/C=C1\COC(C(=O)NC)(C(F)(F)F)C=C1C=C1CCCCC1 (stereo unspecified),–,–,·,·,·
CCCOc1ccc(Br)cc1-c1cc(-c2ccc(Cl)cc2)[nH]c1-c1ccncc1,–,–,7.94µM[quencher],–,?
Cc1c(N/N=C(\C#N)C(=O)c2ccc(Cl)cc2)c(=O)n(-c2ccccc2)n1C,–,–,–,–,–
Cc1ccc(NC(=O)C(=O)NCC(c2ccc3c(c2)OCO3)N2CCOCC2)cc1C (stereo unspecified),–,–,–,–,–
O=[N+]([O-])c1cc(C(F)(F)F)ccc1NCCCCNS(=O)(=O)c1ccc(Cl)cc1,–,–,?,?,–
SMILES,TexasRed fluor,TRb-SRC2 inh,Tau fluor cs,Tau fibril ThT,Tau fibril FP
COc1ccc(-c2nc(SCC(=O)NC3CCCC3)c(-c3ccc(F)cc3)[nH]2)cc1OC,–,–,13µM[quencher],?,?
Cc1nc(-c2ccc(Cl)cc2)sc1CCNC(=O)C(=O)Nc1ccc(F)cc1F,–,–,–,–,–
Nc1ccc(C(=O)NCC(=O)O)cc1,–,–,?,31.6µM,?
CCOc1cc(CNc2ccc(O)cc2)ccc1OCc1ccc(Cl)cc1Cl,–,28µM,?,13µM,22µM
COc1ccc(C2=Nn3c(nnc3-c3cc(OC)cc(OC)c3)SC2)cc1,–,–,·,·,·
c1coc(CNc2nc(N3CCCCC3)nc3ccccc23)c1,–,?,–,–,–
CC1CCCC(C)N1C(=O)Cn1cc(/C=C2/C(=O)Nc3ccccc32)c2ccccc21 (stereo unspecified),–,–,?,14µM,–
CCCOc1ccccc1C1Oc2nc(SC)nnc2-c2ccccc2N1C(C)=O (stereo unspecified),–,–,–,–,–
N#C/C(=C\c1ccccn1)c1nc2ccccc2s1,–,–,14µM[quencher],8.9µM,?
COc1ccc(C2=Nn3c(nnc3-c3ccccc3C)SC2)cc1,–,–,·,·,·
NC(=O)c1sc(=S)n2c1[nH]c(=O)c1sccc12,–,–,–,11µM,–
CCCCCCCc1ccc(-c2ccc(O)cc2)nc1,–,–,14µM[quencher],?,?
CC(C)CCCCCCCCCCCCCCC(=O)O,–,–,·,·,·
N#C/C(=C/c1ccc(-c2ccc(S(N)(=O)=O)cc2)o1)c1nc2ccccc2s1,–,–,?,11µM,–
COc1ccc(-c2n[nH]c(C)c2-c2cc(OC)ccc2O)cc1,–,–,–,–,–
Oc1c(/C=N/c2ncn[nH]2)ccc2ccccc12,–,–,–,28µM,?
COC(=O)c1[nH]c2ccc(Br)cc2c1NC(=O)CN1CCCc2ccccc21,–,–,5µM[quencher],?,–
Cc1ccc(S(=O)(=O)Oc2ccc(N=Nc3ccc(-c4ccc(N=Nc5c(O)ccc6cc(S(=O)(=O)O)cc(S(=O)(=O)O)c56)c(C)c4)cc3C)cc2)cc1,–,?,·,·,·
CC(C)c1ccc(CNc2ccc(N3CCOCC3)cc2)cc1,–,–,?,?,–
C[C@H](NC(=O)c1nc[nH]c1C(=O)N[C@H](C)c1ccccc1)C(=O)OCc1ccccc1,–,–,–,–,–
COc1ccccc1Nc1nn2c(=O)c3ccc(C(=O)NCCC4=CCCCC4)cc3nc2s1,–,–,–,?,–
CCOC(=O)c1ccc(NC(=O)CSc2nnc(CNc3ccc(OC)cc3)n2C)cc1,–,–,–,14µM,?
Cc1cc2nc(CS)[nH]c2cc1C,–,–,–,31.6µM,–
O=[N+]([O-])c1ccc(O)c(Nc2ncnc3ccccc23)c1,–,–,–,–,–
CC(=O)c1sc2nc(-c3ccco3)ccc2c1N,?,–,?,7.08µM,–
COc1cc(OC)c(C2CC(=O)N3CN(c4ccccc4)CSC3=C2C#N)cc1OC (stereo unspecified),–,–,–,28µM,35µM
CCN(CC)c1nc(N)c2c(N)nc3c(c2c1C#N)CC(c1ccccc1)O3 (stereo unspecified),–,–,32µM[quencher],?,–
Cc1cc(C)cc(NC(=O)C(=O)NCCc2c[nH]c3ccccc23)c1,–,–,16µM[quencher],?,–
COc1ccc(-c2cc3ccccc3[nH]2)cc1,–,–,?,?,?
CCN(CC)c1ccc(-c2nc(-c3ccccc3C)no2)cc1[N+](=O)[O-],–,–,–,–,–

# Screening data as filed in PubChem BioAssay.
